Our source for the composite z-score and z-score values is PubChem BioAssay.

The source made the active and inactive calls.

Experiment [1] in a line: binders of probe aFSTL3 on microarray, primary screen, stem cell growth factor project, biochemical, small-molecule microarray, fluorescence 635/667 (AID 1064).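 Further: measures binding of the biotinylated anti-FSTL3 antibody to printed compounds.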 The settings on record: higher = more signal.
Experiment [2] in a line: binders from COS7 lysate, DM2A8 probe, primary screen, torsin A project, cell lysate, small-molecule microarray, fluorescence 635/667 (AID 1065). Particulars: higher = more signal, COS7 lysate expressing mutant human TOR1A.
Experiment [3] in a line: binders of probe aFGF2 on microarray, primary screen, stem cell growth factor project, biochemical, small-molecule microarray, fluorescence 635/667 (AID 1067).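 Further: measures binding of biotinylated aFGF2 protein to printed compounds on slides; z-score merges feature fluorescence and signal-to-noise across triplicate slides.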 Particulars: higher = more signal.
Experiment [4] can be described thus: binders of probe aFGF10 on microarray, primary screen, stem cell growth factor project, biochemical, small-molecule microarray, fluorescence 635/667 (AID 1071).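 Further: score merges 667 nm spot intensity and signal to noise from triplicate slides.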 The settings on record: higher = more signal.
For experiment [5], the target named is Neurogenic locus notch homolog protein 2 (Homo sapiens) (UniProt Q04721). In words: Notch2 binders on small-molecule microarrays, primary screen, biochemical, small-molecule microarray, 635 nm fluorescence, stem cell growth factors (AID 1073). Particulars: Notch2 binding, higher = more signal.
For experiment [6], the target named is Pro-neuregulin-1, membrane-bound isoform (Homo sapiens) (UniProt Q02297). In words: NRG1 binders on small-molecule microarrays, primary screen, psychiatric disease protein project, biochemical, small-molecule microarray, fluorescence 635/667 (AID 1075).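 Further: score combines 667 nm spot fluorescence with signal to noise.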 The settings on record: NRG1 binding, 635 nm fluorescence, higher = more signal.
Chain of Pro-neuregulin-1, membrane-bound isoform (Homo sapiens) (Q02297 whole entry, looked up, the tested form may be a part, canonical isoform): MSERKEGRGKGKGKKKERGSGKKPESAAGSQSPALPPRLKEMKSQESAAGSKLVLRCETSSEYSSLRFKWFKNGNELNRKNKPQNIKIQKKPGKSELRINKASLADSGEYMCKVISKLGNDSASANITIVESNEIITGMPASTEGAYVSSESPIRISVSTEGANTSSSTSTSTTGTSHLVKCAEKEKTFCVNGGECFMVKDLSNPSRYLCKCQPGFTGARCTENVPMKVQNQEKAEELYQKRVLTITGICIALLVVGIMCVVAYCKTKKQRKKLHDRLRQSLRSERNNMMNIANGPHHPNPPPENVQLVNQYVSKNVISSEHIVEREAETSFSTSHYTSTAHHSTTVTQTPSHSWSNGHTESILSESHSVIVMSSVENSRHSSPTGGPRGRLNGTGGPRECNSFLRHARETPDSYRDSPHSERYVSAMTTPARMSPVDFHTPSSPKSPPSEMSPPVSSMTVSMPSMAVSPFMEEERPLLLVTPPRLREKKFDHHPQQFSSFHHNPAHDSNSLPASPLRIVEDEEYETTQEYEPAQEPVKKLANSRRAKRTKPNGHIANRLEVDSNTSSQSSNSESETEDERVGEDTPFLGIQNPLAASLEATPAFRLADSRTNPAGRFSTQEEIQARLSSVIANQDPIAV
The test system of experiment [7] is Neuregulin-1 EGF-like domain. In words: binders of neuregulin-1 EGF-like domain, primary screen, biochemical, small-molecule microarray, 635 nm fluorescence (AID 1081).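 Further: binding of the protein to compounds printed on small-molecule microarray slides.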 The settings on record: small-molecule microarray binding, higher = more signal.
Experiment [8] is described as follows: FRG1 promoter luciferase signal modulators, primary screen, FRG1 inhibition for FSHD, cell-based, C2C12 myotubes, firefly/Renilla luciferase, luminescence (AID 1084). The settings on record: higher = more signal, called active from +8 up or from −8 down.
Experiment [9] in a line: binders of probe aFST on microarray, primary screen, stem cell growth factor project, biochemical, small-molecule microarray, fluorescence 635/667 (AID 1086).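 Further: score merges 667 nm fluorescence with signal-to-noise of each printed compound spot.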 The settings on record: higher = more signal.
Experiment [10] can be described thus: binders of probe aHhip on microarray, primary screen, stem cell growth factor project, biochemical, small-molecule microarray, fluorescence 635/667 (AID 1087).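 Further: score merges spot fluorescence at 667nm with spot signal to noise ratio.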 The settings on record: higher = more signal.
Experiment [11] relates to PRMT1 (protein arginine N-methyltransferase 1). Description: PRMT1 binders on small-molecule microarrays, primary screen, biochemical, small-molecule microarray, 635 nm fluorescence (AID 1088).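 Further: binding of Prmt1 protein to compounds spotted on small-molecule microarray slides.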 Particulars: small-molecule microarray binding, higher = more signal.
The nature of experiment [12]: yeast growth modulation, basal conditions, primary screen, YJM789 clinical isolate, OD600, 24 h (AID 1089).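 Further: growth of clinical yeast isolate S. cerevisiae YJM 789 seeded 1000 cells per well; test concentration not given here.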 The settings on record: S. cerevisiae YJM789 growth, higher = more signal, called active from +8 up or from −8 down.
A short description of experiment [13]: fission yeast growth modulation, primary screen, strain 972, OD600, 24 h, no modulator (AID 1090).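 Further: basal condition with compound alone and no growth modifier present; test concentration not given here.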 The settings on record: S. pombe 972 growth, higher = more signal, called active from +8 up or from −8 down.
The nature of experiment [14]: S. cerevisiae growth modulation with rapamycin, primary screen, strain BY4716, OD600, 96 h (AID 1091). Further: test concentration not given here. The settings on record: higher = more signal, called active from +8 up or from −8 down.
Experiment [15] has as its target Torsin-1A-interacting protein 2 (Homo sapiens) (UniProt Q8NFQ8). In words: LULL1 binders on small-molecule microarray, primary screen, cell lysate, human LULL1 lysate, 635/667 nm fluorescence (AID 1092).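 Further: probe is lysate of COS7 cells overexpressing human LULL1; score merges per-feature 667 nm fluorescence with signal-to-noise.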 Particulars: hLULL1 lysate binding, 635 nm fluorescence, higher = more signal.
Experiment [16] can be described thus: E. coli growth modulation, two-sided OD650, primary screen, E. coli filamentation project, strain DRC41, 24 h (AID 1093).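 Further: MC1000 strain lacking acrAB efflux and sulA so SOS filamentation is blocked; test concentration not given here.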 The settings on record: OD650, 24 h, higher = more signal, called active from +8 up or from −8 down.
A short description of experiment [17]: small-molecule microarray binders of probe aLefty2, primary screen, biochemical, biotinylated probe, 635/667 nm fluorescence (AID 1094).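 Further: score merges spot fluorescence near 667 nm with spot signal-to-noise ratio.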 Particulars: higher = more signal.
Experiment [18] concerns Noggin (protein binding on small-molecule microarray). Description: Noggin binders on small-molecule microarray, primary screen, biochemical, 635/667 nm fluorescence (AID 1095).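 Further: score merges 667 nm feature fluorescence with signal to noise over triplicate slides.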 Particulars: 635 nm fluorescence, higher = more signal.
The target in experiment [19] is Neurogenic locus notch homolog protein 3 (Homo sapiens) (UniProt Q9UM47). Description: NOTCH3 binders on small-molecule microarray, primary screen, biochemical, 635/667 nm fluorescence (AID 1096). The settings on record: NOTCH3 binding, 635 nm fluorescence, higher = more signal.
Chain of Neurogenic locus notch homolog protein 3 (Homo sapiens) (Q9UM47 whole entry, looked up): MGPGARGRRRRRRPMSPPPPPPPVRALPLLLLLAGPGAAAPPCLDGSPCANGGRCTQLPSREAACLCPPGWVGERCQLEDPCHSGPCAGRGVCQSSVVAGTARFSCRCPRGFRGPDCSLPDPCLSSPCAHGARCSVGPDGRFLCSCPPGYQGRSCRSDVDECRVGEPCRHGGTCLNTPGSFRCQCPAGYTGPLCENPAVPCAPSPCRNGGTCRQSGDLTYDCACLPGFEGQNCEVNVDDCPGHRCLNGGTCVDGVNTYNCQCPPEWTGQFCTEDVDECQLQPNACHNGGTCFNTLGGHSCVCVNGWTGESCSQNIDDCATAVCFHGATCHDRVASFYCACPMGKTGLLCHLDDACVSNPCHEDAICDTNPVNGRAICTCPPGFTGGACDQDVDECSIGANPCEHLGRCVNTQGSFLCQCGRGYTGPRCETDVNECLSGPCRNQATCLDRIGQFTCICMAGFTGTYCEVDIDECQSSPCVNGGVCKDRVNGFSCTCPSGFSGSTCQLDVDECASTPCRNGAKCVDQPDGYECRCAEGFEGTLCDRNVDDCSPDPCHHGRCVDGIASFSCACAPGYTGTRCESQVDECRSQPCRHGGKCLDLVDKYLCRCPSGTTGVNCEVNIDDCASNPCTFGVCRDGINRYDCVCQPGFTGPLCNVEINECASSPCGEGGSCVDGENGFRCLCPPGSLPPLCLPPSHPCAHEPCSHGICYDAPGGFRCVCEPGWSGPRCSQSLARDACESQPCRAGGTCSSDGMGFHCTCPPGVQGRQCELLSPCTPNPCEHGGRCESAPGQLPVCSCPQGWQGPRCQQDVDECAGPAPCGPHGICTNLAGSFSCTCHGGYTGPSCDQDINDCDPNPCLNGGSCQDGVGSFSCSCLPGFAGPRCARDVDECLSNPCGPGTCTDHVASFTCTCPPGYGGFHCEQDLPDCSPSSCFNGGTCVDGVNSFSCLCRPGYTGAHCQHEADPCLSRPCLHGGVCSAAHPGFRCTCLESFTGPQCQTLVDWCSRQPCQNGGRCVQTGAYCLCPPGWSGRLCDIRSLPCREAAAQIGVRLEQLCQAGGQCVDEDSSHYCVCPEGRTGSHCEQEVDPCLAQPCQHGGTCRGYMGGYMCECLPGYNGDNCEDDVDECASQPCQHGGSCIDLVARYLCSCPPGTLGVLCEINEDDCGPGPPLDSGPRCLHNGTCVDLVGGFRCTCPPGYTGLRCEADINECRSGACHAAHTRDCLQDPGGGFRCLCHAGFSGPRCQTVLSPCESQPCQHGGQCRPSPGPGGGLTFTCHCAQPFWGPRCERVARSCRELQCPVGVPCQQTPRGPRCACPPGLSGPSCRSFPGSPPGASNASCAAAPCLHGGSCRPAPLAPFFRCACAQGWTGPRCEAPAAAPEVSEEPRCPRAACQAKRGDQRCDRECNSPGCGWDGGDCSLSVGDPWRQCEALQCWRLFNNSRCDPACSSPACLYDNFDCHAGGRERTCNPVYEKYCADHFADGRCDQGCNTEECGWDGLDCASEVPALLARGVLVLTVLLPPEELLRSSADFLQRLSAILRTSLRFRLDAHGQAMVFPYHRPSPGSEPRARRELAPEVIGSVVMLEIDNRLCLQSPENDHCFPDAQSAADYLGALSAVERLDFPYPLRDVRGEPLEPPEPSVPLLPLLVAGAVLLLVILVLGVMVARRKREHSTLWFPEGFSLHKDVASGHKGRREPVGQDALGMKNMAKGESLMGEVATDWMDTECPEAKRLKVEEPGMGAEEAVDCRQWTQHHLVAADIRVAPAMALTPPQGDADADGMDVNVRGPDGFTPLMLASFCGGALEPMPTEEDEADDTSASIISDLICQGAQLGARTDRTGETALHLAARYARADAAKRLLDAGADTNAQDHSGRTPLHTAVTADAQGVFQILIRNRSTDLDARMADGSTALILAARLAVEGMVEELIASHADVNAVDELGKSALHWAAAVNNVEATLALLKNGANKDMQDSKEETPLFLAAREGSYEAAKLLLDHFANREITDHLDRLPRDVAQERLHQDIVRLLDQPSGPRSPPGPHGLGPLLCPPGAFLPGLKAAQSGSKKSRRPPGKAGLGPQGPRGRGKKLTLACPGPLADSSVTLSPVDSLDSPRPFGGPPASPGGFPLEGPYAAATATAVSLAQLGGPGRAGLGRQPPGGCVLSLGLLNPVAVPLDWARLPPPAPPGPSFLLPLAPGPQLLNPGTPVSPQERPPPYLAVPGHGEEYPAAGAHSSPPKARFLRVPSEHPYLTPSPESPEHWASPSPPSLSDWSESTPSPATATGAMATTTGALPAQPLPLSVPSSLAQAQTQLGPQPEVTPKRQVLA
Experiment [20] in a line: small-molecule microarray binders of probe aEGFR, primary screen, biochemical, biotinylated probe, 635/667 nm fluorescence (AID 1097).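 Further: probe is a biotinylated anti-EGFR antibody binding compounds printed on slides; score combines fluorescence near 667 nm and signal to noise of each spot.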 Particulars: higher = more signal.

Chain of Torsin-1A-interacting protein 2 (Homo sapiens) (Q8NFQ8 whole entry, looked up): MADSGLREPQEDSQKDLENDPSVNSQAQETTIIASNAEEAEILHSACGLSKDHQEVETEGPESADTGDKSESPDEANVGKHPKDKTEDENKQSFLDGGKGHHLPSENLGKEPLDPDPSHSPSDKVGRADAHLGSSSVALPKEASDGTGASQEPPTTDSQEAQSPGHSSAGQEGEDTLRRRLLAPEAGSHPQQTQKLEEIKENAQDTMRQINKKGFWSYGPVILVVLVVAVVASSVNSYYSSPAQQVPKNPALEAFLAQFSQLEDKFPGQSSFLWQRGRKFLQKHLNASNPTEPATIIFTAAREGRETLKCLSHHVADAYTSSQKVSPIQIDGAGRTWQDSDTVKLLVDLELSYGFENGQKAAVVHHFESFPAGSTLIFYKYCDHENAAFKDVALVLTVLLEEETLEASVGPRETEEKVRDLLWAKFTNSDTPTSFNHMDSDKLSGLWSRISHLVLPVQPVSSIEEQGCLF

As for `CCc1cc2c(nc1CC)CCN(CCC(C)=NO[C@@H]1O[C@H](COC(C)=O)[C@@H](OC(C)=O)[C@H](OC(C)=O)[C@H]1OC(C)=O)C2`, the composite z-score was -0.191 in [1]; 0.905 in [2]; 0.0333 in [3]; 0.928 in experiment [4]; 0.839 in experiment [5]; 0.408 in experiment [6]. For the same molecule, the composite z-score is 0.996 in experiment [7]; 0.365 in [9]; -0.0994 in [10]; 1.55 in [11]; 0.809 in experiment [15]; -0.0271 in [17]. Besides, the composite z-score in [18] turned out to be 1.06; in [19] it was 1.1; in experiment [20], 0.131. The z-score in [8] is 1.05 (inactive); in experiment [12] it was -0.149 (inactive); in experiment [13], -0.35 (inactive); in experiment [14] it was 0.143 (inactive); in experiment [16] it was -0.551 (inactive).

For the molecule `COC(=O)[C@H](C)NC(=O)CCC1CC(OC(=O)NCCc2ccc(F)cc2)CC2(CCCC(COC(=O)NCC3CCCCC3)O2)O1` (stereo not given in full), the composite z-score was -0.429 in [1]; 0.437 in [2]; -0.116 in experiment [3]; 0.605 in experiment [4]; 1.32 in [5]; 0.618 in [6]. Also, the composite z-score is 1.06 in experiment [7]; 0.486 in [9]; -0.143 in experiment [10]; 1.49 in experiment [11]; 2.16 in [15]; -0.139 in [17]. The composite z-score in experiment [18] was 0.883; in experiment [19] it was 1.06; in [20] it was 0.0207. The z-score is 0.617 (inactive) in experiment [8]; -0.797 (inactive) in [12]; -0.781 (inactive) in [13]; 0.689 (inactive) in experiment [14]; -0.718 (inactive) in experiment [16].

Consider `CCOC(=O)[C@H](Cc1ccccc1)NC(=O)CCC1CC(OC(=O)NCCc2ccc(F)cc2)CC2(CCCC(COC(=O)NCCC(C)C)O2)O1` (stereo not given in full), for which the composite z-score in experiment [1] is -0.397; in [2], 0.813; in experiment [3], -0.0296; in [4], -0.409; in experiment [5], 1.28; in experiment [6] it was 0.539. Further, the composite z-score in experiment [7] is 1.02; in experiment [9], 0.296; in [10] it was -0.201; in experiment [11] it was 1.56; in experiment [15] it was 2.32; in [17], -0.145. The composite z-score in experiment [18] was 1.24; in experiment [19], 1.07; in experiment [20] it was -0.0424. Also, the z-score in [8] is -0.214 (inactive); in [12], 0.91 (inactive); in experiment [13] it was 0.902 (inactive); in [14], 0.783 (inactive); in [16], 0.087 (inactive).

Take `CC(C)=CCCC(C)=CCON=C1C[C@@H](O)[C@@H](O)[C@@H]2[C@@H]3C(=O)N(C4CCCCC4)C(=O)[C@@H]3CC[C@H]12`: the composite z-score in [1] was -0.317; in experiment [2], 0.396; in [3], -0.0725; in experiment [4], 0.548; in [5], 0.535; in experiment [6], 0.475. The composite z-score was 0.255 in experiment [7]; 0.53 in [9]; 0.408 in experiment [10]; 1.52 in experiment [11]; 0.341 in experiment [15]; -0.0575 in experiment [17]. For the same molecule, the values for the composite z-score in experiment [18], in experiment [19] and in experiment [20] were 1.07, 0.789 and 0.0065, respectively. Moreover, the z-score was 0.0864 (inactive) in [8]; 0.194 (inactive) in experiment [12]; -0.312 (inactive) in [13]; -0.382 (inactive) in [14]; 0.474 (inactive) in experiment [16].

In the case of `O=C1[C@H]2[C@H]3[C@H](O)[C@H](O)CC(=NOC[C@@H](O)COCc4ccco4)[C@@H]3CC[C@H]2C(=O)N1Cc1ccc2c(c1)OCO2`, the composite z-score in [1] was -0.622; in experiment [2], 2.39; in experiment [3], -0.292; in [4] it was -0.738; in experiment [5], -0.541; in experiment [6], -0.285. Further, the composite z-score is 1.1 in [7]; -0.0769 in experiment [9]; 0.2 in experiment [10]; 1.4 in experiment [11]; -0.689 in [15]; -0.172 in experiment [17]. For the same molecule, the composite z-score in [18] was 1.17; in experiment [19], -0.177; in experiment [20] it was -0.0177. Moreover, the z-score in [8] was -0.196 (inactive); in [12], 0.421 (inactive); in experiment [13], 0.674 (inactive); in experiment [14], 0.463 (inactive); in experiment [16], 2.06 (inactive).
